# Data: the supplement of paper PMC8728848
# The sample as a whole holds a higher share of the strongest signals than the screen did.
# Legend:
# Assay in all cases: glycan array binding signal (z-score within array); higher = stronger binding
# Conditions in all cases: glycan notation: IUPAC condensed, linker removed
# [1] = target: Fuc(a1-2)Gal
# Method in brief: (§1)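 Glycan array data were curated from 3228 arrays in the Consortium for Functional Glycomics database and kept only where the protein sequence was available. Glycan names were converted to IUPAC-condensed notation, and columns mapping to the same glycan were averaged. The binding signal is a within-array Z-score, averaged across arrays of the same protein sequence at different concentrations or buffers and across linkers. Negative Z-scores can be read as non-binding.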
# [2] = target: Fuc(a1-2)Gal(b1-3)GalNAc(b1-3)Gal(b1-4)Glc
# Method in brief: as §1
# [3] = target: Gal(b1-3)GalNAc(b1-3)Gal(b1-4)Glc
# Method in brief: as §1
# [4] = target: Gal(b1-3)GalNAc(b1-4)Gal(b1-4)Glc
# Method in brief: as §1
# [5] = target: Gal(b1-4)Glc
# Method in brief: as §1
# [6] = target: Gal(b1-4)GlcNAc
# Method in brief: as §1
# [7] = target: Gal(b1-4)GlcNAc(b1-3)Gal(b1-4)Glc
# Method in brief: as §1
# [8] = target: Gal(b1-4)GlcNAc(b1-3)Gal(b1-4)GlcNAc(b1-3)Gal(b1-4)GlcNAc
# Method in brief: as §1
# [9] = target: GalNAc(b1-4)GlcNAc
# Method in brief: as §1
# [10] = target: GlcNAc(a1-3)Gal(b1-4)GlcNAc
# Method in brief: as §1
# [11] = target: GlcNAc(a1-6)Gal(b1-4)GlcNAc
# Method in brief: as §1
# [12] = target: GlcNAc(b1-3)Gal
# Method in brief: as §1
# [13] = target: GlcNAc(b1-3)Gal(b1-3)GalNAc
# Method in brief: as §1
# [14] = target: GlcNAc(b1-6)Gal(b1-4)GlcNAc
# Method in brief: as §1
# [15] = target: Man(a1-2)Man(a1-2)Man(a1-3)Man
# Method in brief: as §1
# [16] = target: Neu5Gc(a2-3)Gal(b1-4)GlcNAc
# Method in brief: as §1
# [17] = target: Fuc(a1-2)Gal(b1-3)GlcNAc(b1-3)Gal(b1-4)Glc
# Method in brief: as §1
# [18] = target: Fuc(a1-2)Gal6S(b1-4)GlcNAc
# Method in brief: as §1
# [19] = target: Fuc(a1-3)[Gal(b1-4)]GlcNAc(b1-2)Man(a1-3)[Fuc(a1-3)[Gal(b1-4)]GlcNAc(b1-2)Man(a1-6)]Man(b1-4)GlcNAc(b1-4)GlcNAc
# Method in brief: as §1
# [20] = target: Fuc(a1-3)[Gal(b1-4)]GlcNAc(b1-2)Man(a1-6)[Gal(b1-4)GlcNAc(b1-2)Man(a1-3)]Man(b1-4)GlcNAc(b1-4)GlcNAc
# Method in brief: as §1
# [21] = target: Fuc(a1-3)[GalNAc(b1-4)]GlcNAc
# Method in brief: as §1
# [22] = target: Fuc(b1-3)GlcNAc
# Method in brief: as §1
# [23] = target: Gal(a1-3)GalNAc
# Method in brief: as §1
# [24] = target: Gal(b1-3)GlcNAc(b1-3)Gal(b1-4)Glc
# Method in brief: as §1
# [25] = target: Gal(b1-3)GlcNAc(b1-3)Gal(b1-4)GlcNAc
# Method in brief: as §1
# [26] = target: Gal(b1-3)[Neu5Ac(a2-6)]GlcNAc(b1-6)Gal(b1-4)Glc
# Method in brief: as §1
# [27] = target: Gal(b1-4)GlcNAc(b1-3)[Gal(b1-4)GlcNAc(b1-6)]GalNAc
# Method in brief: as §1
# [28] = target: Gal(b1-4)GlcNAc(b1-6)GalNAc
# Method in brief: as §1
# [29] = target: Gal(b1-4)GlcNAc(b1-6)[Gal(b1-3)]GalNAc
# Method in brief: as §1
# [30] = target: Gal6S(b1-4)Glc6S
# Method in brief: as §1
# [31] = target: Gal6S(b1-4)GlcNAc6S
# Method in brief: as §1
# [32] = target: GlcNAc(b1-3)[GlcNAc(b1-6)]GlcNAc(b1-4)GlcNAc
# Method in brief: as §1
# [33] = target: Man(a1-2)Man(a1-2)Man(a1-3)[Man(a1-2)Man(a1-3)[Man(a1-2)Man(a1-6)]Man(a1-6)]Man(b1-4)GlcNAc(b1-4)GlcNAc
# Method in brief: as §1
# [34] = target: Man(a1-2)Man(a1-2)Man(a1-6)[Man(a1-3)]Man
# Method in brief: as §1
# [35] = target: Man(a1-2)Man(a1-3)[Man(a1-2)Man(a1-6)]Man
# Method in brief: as §1
# [36] = target: Man(a1-2)Man(a1-3)[Man(a1-3)[Man(a1-6)]Man(a1-6)]Man(b1-4)GlcNAc(b1-4)GlcNAc
# Method in brief: as §1
# [37] = target: Neu5Ac(a2-3)Gal(b1-3)GalNAc(b1-4)[Neu5Ac(a2-3)]Gal(b1-4)Glc
# Method in brief: as §1
# [38] = target: Neu5Ac(a2-3)Gal(b1-3)GlcNAc
# Method in brief: as §1
# [39] = target: Neu5Ac(a2-3)Gal(b1-4)GlcNAc
# Method in brief: as §1
# [40] = target: Neu5Ac(a2-8)Neu5Ac(a2-8)Neu5Ac(a2-3)[GalNAc(b1-4)]Gal(b1-4)Glc
# Method in brief: as §1
Binder,glycan array binding signal (z-score) [1],glycan array binding signal (z-score) [2],glycan array binding signal (z-score) [3],glycan array binding signal (z-score) [4],glycan array binding signal (z-score) [5],glycan array binding signal (z-score) [6],glycan array binding signal (z-score) [7],glycan array binding signal (z-score) [8],glycan array binding signal (z-score) [9],glycan array binding signal (z-score) [10],glycan array binding signal (z-score) [11],glycan array binding signal (z-score) [12],glycan array binding signal (z-score) [13],glycan array binding signal (z-score) [14],glycan array binding signal (z-score) [15],glycan array binding signal (z-score) [16],glycan array binding signal (z-score) [17],glycan array binding signal (z-score) [18],glycan array binding signal (z-score) [19],glycan array binding signal (z-score) [20],glycan array binding signal (z-score) [21],glycan array binding signal (z-score) [22],glycan array binding signal (z-score) [23],glycan array binding signal (z-score) [24],glycan array binding signal (z-score) [25],glycan array binding signal (z-score) [26],glycan array binding signal (z-score) [27],glycan array binding signal (z-score) [28],glycan array binding signal (z-score) [29],glycan array binding signal (z-score) [30],glycan array binding signal (z-score) [31],glycan array binding signal (z-score) [32],glycan array binding signal (z-score) [33],glycan array binding signal (z-score) [34],glycan array binding signal (z-score) [35],glycan array binding signal (z-score) [36],glycan array binding signal (z-score) [37],glycan array binding signal (z-score) [38],glycan array binding signal (z-score) [39],glycan array binding signal (z-score) [40]
"TbCVNHOa (Tuber borchii), Q5MK11 (protein) GSHIGPYMSYADSSRNAVLTNGGRTLRAECRNADGNWVTSELDLDTCIGNPNGFLGWGMQNFSHSSEDIKLEEGGRKLTCRPKTVDGGFRERQGIDLNRIQNVNGRLVFQ",-0.262,3.46,5.6,-0.271,-0.264,-0.238,2.73,-0.058,-0.239,-0.293,-0.292,-0.283,-0.222,-0.247,3.86,-0.209,–,–,–,–,–,–,–,–,–,–,–,–,–,–,–,–,–,–,–,–,–,–,–,–
"NcCVNHO (Neurospora crassa), Q7S6U4 (protein) MSFHVTAEDARIEVRDNRTILFARLRREDGEWNDASYELDQIIGNNDGHFQWGGQNFTETAEDIRFHPKEGAAEQPILRARLRDCNGEFHDRDVNLTEIVENVNGEFQAKF",-0.209,–,–,–,–,–,–,–,–,–,-0.245,–,–,–,–,–,5.47,-0.185,-0.194,-0.185,-0.254,-0.209,-0.225,4.71,-0.264,4.11,-0.246,-0.228,-0.196,-0.209,-0.172,-0.297,8.87,4.66,4.86,0.23,-0.244,-0.217,-0.24,-0.24
